From PubChem BioAssay (Tox21)
Unmarked numbers belong to inactive results. Records with an inconclusive call do not appear. The source made the active and inactive calls. Calls come from the whole dose curve.

Target: Estrogen receptor (Homo sapiens) (UniProt P03372)
Assay: qHTS assay to identify small molecule agonists of the estrogen receptor alpha (ER-alpha) signaling pathway in the presence of an antagonist (AID 1259383); note: top concentration of the series differs between compounds; nearly all actives have a fitted effect of over 15% in size
Conditions: VM7Luc4E2 cells, ERE-luciferase, +ICI-182,780, 22 h; series mostly up to 92.4 µM; activation: at the top concentration
How it was run: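 Luciferase luminescence (ONE-Glo, 30min at room temperature) measured in VM7Luc4E2 cells after 22hr compound exposure at 15 concentrations, with 10.0nM ICI-182,780 final present; cells express endogenous ER-alpha and carry four EREs upstream of luciferase.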
% is set by controls: 0 for no effect and ±100 for the full control effect.

Estrogen receptor (Homo sapiens), sequence (P03372 whole entry, looked up): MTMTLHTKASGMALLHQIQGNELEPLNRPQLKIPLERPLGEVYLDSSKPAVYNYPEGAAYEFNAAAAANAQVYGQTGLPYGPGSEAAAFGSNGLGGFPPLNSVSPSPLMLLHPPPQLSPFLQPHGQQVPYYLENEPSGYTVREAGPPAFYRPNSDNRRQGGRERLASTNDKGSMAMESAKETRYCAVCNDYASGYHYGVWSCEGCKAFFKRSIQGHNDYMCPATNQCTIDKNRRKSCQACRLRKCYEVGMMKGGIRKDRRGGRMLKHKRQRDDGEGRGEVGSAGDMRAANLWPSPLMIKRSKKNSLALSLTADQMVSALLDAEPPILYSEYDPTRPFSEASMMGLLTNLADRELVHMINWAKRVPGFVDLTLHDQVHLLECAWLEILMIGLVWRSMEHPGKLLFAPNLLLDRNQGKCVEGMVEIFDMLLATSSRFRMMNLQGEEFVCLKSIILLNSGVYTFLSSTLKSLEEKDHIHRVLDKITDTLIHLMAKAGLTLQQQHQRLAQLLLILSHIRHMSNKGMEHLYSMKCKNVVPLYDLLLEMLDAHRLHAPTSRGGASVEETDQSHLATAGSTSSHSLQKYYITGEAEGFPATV

Going from CN1C(=O)CC(C)(c2ccccc2)C1=O (stereo unspecified) to O=C(O)C(Cc1cc(I)c(O)c(I)c1)c1ccccc1 (stereo unspecified), the “activation” value falls from -0.45% [at 42.5 µM] to -0.492% [at 42.5 µM].

Going from CN1Cc2cc(C(=O)N3CCC(C4CCNCC4)CC3)ccc2N[C@@H](CC(=O)O)C1=O to CCn1cc(C(=O)O)c(=O)c2cc(F)c(N3CCNCC3)nc21, the “activation” value rises from -0.568% [at 42.5 µM] to -0.01% [at 42.5 µM].

First: CC(CCc1ccc2c(c1)OCO2)NN (stereo unspecified)
Second: CCCOC(=O)c1ccc(N)cc1
The “activation” value of the first is lower: 1.58% [at 42.5 µM] for the first, 9.23% [at 42.5 µM] for the second.

Compared with CC(=O)OCC(=O)[C@@]12OC(C)(C)O[C@@H]1C[C@H]1[C@@H]3C[C@H](F)C4=CC(=O)C=C[C@]4(C)[C@@]3(F)[C@@H](O)C[C@@]12C, CCOCCn1c(C2CCN(CCc3ccc(C(C)(C)C(=O)O)cc3)CC2)nc2ccccc21 is lower in “activation” value: 0.227% [at 42.5 µM] for the first, -0.462% [at 42.5 µM] for the second.

Compared with CC(=O)Nc1ccccc1C, CC(=O)Nc1ccc(N)cc1 is higher in “activation” value: 0.386% for the first, 0.676% for the second.

Going from CCCCC(CC)COC(=O)COc1ccc(Cl)cc1C (stereo unspecified) to CCCCOC(=O)CCS, the “activation” value falls from 0.0737% to -10.5%.

Compared with COc1ccc(CCC(=O)c2c(O)cc(O[C@@H]3O[C@H](CO)[C@@H](O)[C@H](O)[C@H]3O[C@@H]3O[C@@H](C)[C@H](O)[C@@H](O)[C@H]3O)cc2O)cc1O, O=C(O)c1cccc(O)c1 is lower in “activation” value: 2.22% for the first, -0.0645% for the second.

First: CCCOCCOCCO
Second: CCCCCCCCCOC(C)=O
The “activation” value of the first is higher: -0.116% for the first, -0.125% for the second.

Going from CC1=C(C=O)C(C)(C)CCC1 to O=S1OCCO1, the “activation” value rises from -0.0782% to 0.274%.

First: CC(CCO)CCc1ccccc1 (stereo unspecified)
Second: Cc1ccnc2ccccc12
The “activation” value of the first is lower: 0.251% for the first, 0.78% for the second.

Going from Cc1nc2ccccc2s1 to NC(=O)Nc1ccc(Cl)cc1, the “activation” value rises from -0.906% to 0.694%.

In the case of CCOC(=O)/C=C/C(=O)O, the “activation” value is reported as -1.29%.

First: C=CCCCCCCCCCCCCCCCC
Second: [O]=[Bi]
The activation of the first is lower: -0.131% [at 8.39 µM] for the first, 0.802% [at 8.39 µM] for the second.

Going from CN1CCN(c2c(F)cc3c(=O)c(C(=O)O)cn4c3c2OCN4C)CC1 to CCCC(=O)O[C@]1(C(=O)COC(=O)CC)CC[C@H]2[C@@H]3CCC4=CC(=O)CC[C@]4(C)[C@H]3[C@@H](O)C[C@@]21C, the activation rises from -0.999% [at 19 µM] to 0.91% [at 19 µM].

With CCC(=O)OC/C=C/c1ccccc1 the Potency was “inactive”.
In the case of Cc1cc(O)c(C(C)C)cc1Cl, the Potency is reported as “inactive”.

Test system: not listed separately
Assay: qHTS assay to identify small molecule agonists or antagonists of the thyroid stimulating hormone receptor (TSHR) signaling pathway - wild type cell line counter screen (AID 1259384)
Conditions: HEK293 wild type, cAMP HTRF counter-screen, stronger effect = higher value; series mostly up to 92.4 µM; cAMP activity change: at the top concentration
How it was run: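 Wild-type HEK293 cells were plated 18 h at 37 C/5% CO2, pin-dosed with compound plus Ro20-1724 medium, held 30 min at room temperature, then given cAMP-d2 and anti-cAMP-cryptate; fluorescence was read after 1 h. Fifteen concentrations, triplicate.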

First: CN1C(=O)CC(C)(c2ccccc2)C1=O (stereo unspecified)
Second: Cc1ccccc1N1C(=O)c2cc(S(N)(=O)=O)c(Cl)cc2NC1C (stereo unspecified)
The “cAMP activity change” value of the first is higher: 1.91% [at 42.5 µM] for the first, 0.0624% [at 42.5 µM] for the second.

Going from Cc1cc(OI)c(C(C)C)cc1-c1cc(C(C)C)c(OI)cc1C to O=C(O)C(Cc1cc(I)c(O)c(I)c1)c1ccccc1 (stereo unspecified), the “cAMP activity change” value rises from -0.371% [at 42.5 µM] to 7.21% [at 42.5 µM].

Compared with CN1Cc2cc(C(=O)N3CCC(C4CCNCC4)CC3)ccc2N[C@@H](CC(=O)O)C1=O, CCn1cc(C(=O)O)c(=O)c2cc(F)c(N3CCNCC3)nc21 is higher in “cAMP activity change” value: -7.24% [at 42.5 µM] for the first, -3.06% [at 42.5 µM] for the second.

Going from CC(CCc1ccc2c(c1)OCO2)NN (stereo unspecified) to CCOCCn1c(C2CCN(CCc3ccc(C(C)(C)C(=O)O)cc3)CC2)nc2ccccc21, the “cAMP activity change” value rises from -2.53% [at 42.5 µM] to 1.39% [at 42.5 µM].

With CC(=O)OCC(=O)[C@@]12OC(C)(C)O[C@@H]1C[C@H]1[C@@H]3C[C@H](F)C4=CC(=O)C=C[C@]4(C)[C@@]3(F)[C@@H](O)C[C@@]12C the “cAMP activity change” value was 3.74% [at 42.5 µM].

First: CC(=O)Nc1ccccc1C
Second: CC(=O)Nc1ccc(N)cc1
The “cAMP activity change” value of the first is higher: -0.285% for the first, -8.63% for the second.

Compared with CCCCC(CC)COC(=O)COc1ccc(Cl)cc1C (stereo unspecified), CCCCCCOC(=O)C(C)C is lower in “cAMP activity change” value: 4.27% for the first, 0.574% for the second.

Compared with COc1ccc(CCC(=O)c2c(O)cc(O[C@@H]3O[C@H](CO)[C@@H](O)[C@H](O)[C@H]3O[C@@H]3O[C@@H](C)[C@H](O)[C@@H](O)[C@H]3O)cc2O)cc1O, CO[C@H]1O[C@H](CO)[C@@H](O)[C@H](O)[C@H]1O is higher in “cAMP activity change” value: 2.78% for the first, 6.07% for the second.

First: CCCOCCOCCO
Second: CCCCOC(=O)CCS
The “cAMP activity change” value of the first is lower: -1.77% for the first, 2.94% for the second.

First: CC1=C(C=O)C(C)(C)CCC1
Second: CC1(C)C(=O)N(Br)C(=O)N1Cl
The “cAMP activity change” value of the first is higher: 4.12% for the first, 1.03% for the second.

Compared with CC(CCO)CCc1ccccc1 (stereo unspecified), Cc1ccnc2ccccc12 is higher in “cAMP activity change” value: -5.1% for the first, -5.04% for the second.

Going from O=C(O)c1snc(Cl)c1Cl to O=C(O)c1cccc(O)c1, the “cAMP activity change” value falls from 7.53% to -0.621%.

Going from Cc1nc2ccccc2s1 to CCOC(=O)/C=C/C(=O)O, the “cAMP activity change” value falls from 7.27% to 1.89%.

First: C=CC(=O)NCOCC(C)C
Second: CCCCCCCCCOC(C)=O
The “cAMP activity change” value of the first is higher: 1.39% for the first, -0.431% for the second.

In the case of O=S1OCCO1, the “cAMP activity change” value is reported as -0.613%.

In the case of C=CCCCCCCCCCCCCCCCC, the cAMP activity change is reported as -0.74% [at 8.39 µM].

Going from CN1CCN(c2c(F)cc3c(=O)c(C(=O)O)cn4c3c2OCN4C)CC1 to CCCC(=O)O[C@]1(C(=O)COC(=O)CC)CC[C@H]2[C@@H]3CCC4=CC(=O)CC[C@]4(C)[C@H]3[C@@H](O)C[C@@]21C, the cAMP activity change rises from 0.366% [at 18.9 µM] to 6.72% [at 18.9 µM].

Target: Thyrotropin receptor (Homo sapiens) (UniProt P16473)
Assay: qHTS assay to identify small molecule antagonists of the thyroid stimulating hormone receptor (TSHR) signaling pathway (AID 1259385); note: nearly all actives have a fitted effect of over 20% in size
Conditions: TSHR-HEK293 cAMP HTRF, TSH-stimulated antagonist mode; series mostly up to 92.4 µM; activity change, negative = inhibition: at the top concentration
How it was run: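 TSHR-HEK293 cells were plated and held 18 h at 37C/5% CO2, then given compound plus Ro20-1724 and stimulated with TSH at 1.5 ng/mL final. After 30 min at room temperature, cAMP was detected with cAMP-d2/anti-cAMP-cryptate (1 h) by fluorescence.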

Thyrotropin receptor (Homo sapiens), sequence (P16473 whole entry, looked up): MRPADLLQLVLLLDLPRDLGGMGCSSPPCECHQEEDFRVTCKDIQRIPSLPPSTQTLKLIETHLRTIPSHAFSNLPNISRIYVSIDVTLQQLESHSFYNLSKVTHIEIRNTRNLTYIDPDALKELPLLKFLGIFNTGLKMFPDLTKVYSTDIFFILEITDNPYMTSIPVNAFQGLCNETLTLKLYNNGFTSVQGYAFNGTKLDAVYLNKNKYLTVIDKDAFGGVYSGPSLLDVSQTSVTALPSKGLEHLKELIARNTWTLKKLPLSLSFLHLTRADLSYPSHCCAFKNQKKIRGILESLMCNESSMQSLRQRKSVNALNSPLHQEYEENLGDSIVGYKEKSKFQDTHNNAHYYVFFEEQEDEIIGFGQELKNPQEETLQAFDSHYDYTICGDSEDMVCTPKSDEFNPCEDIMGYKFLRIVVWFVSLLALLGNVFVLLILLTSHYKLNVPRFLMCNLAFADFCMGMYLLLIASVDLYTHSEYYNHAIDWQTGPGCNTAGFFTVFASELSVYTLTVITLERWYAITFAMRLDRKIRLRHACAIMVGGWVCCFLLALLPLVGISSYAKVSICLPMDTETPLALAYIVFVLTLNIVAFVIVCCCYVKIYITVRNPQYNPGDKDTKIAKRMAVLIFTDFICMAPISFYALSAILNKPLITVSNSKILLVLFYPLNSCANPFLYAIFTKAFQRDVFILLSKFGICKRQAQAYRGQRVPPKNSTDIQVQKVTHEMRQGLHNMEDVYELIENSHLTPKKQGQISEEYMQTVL

Compared with CN1C(=O)CC(C)(c2ccccc2)C1=O (stereo unspecified), Cc1ccccc1N1C(=O)c2cc(S(N)(=O)=O)c(Cl)cc2NC1C (stereo unspecified) is lower in “activity change, negative = inhibition” value: 3.98% [at 42.5 µM] for the first, 1.21% [at 42.5 µM] for the second.

Compared with Cc1cc(OI)c(C(C)C)cc1-c1cc(C(C)C)c(OI)cc1C, Cc1cc(O)c(C(C)C)cc1Cl is lower in “activity change, negative = inhibition” value: 4.73% [at 42.5 µM] for the first, -7.6% [at 42.5 µM] for the second.

First: CN1Cc2cc(C(=O)N3CCC(C4CCNCC4)CC3)ccc2N[C@@H](CC(=O)O)C1=O
Second: CCn1cc(C(=O)O)c(=O)c2cc(F)c(N3CCNCC3)nc21
The “activity change, negative = inhibition” value of the first is higher: 3.54% [at 42.5 µM] for the first, -0.616% [at 42.5 µM] for the second.

First: O=C(CCCCCCCCC#CI)Oc1ccccc1
Second: O=C(O)C(Cc1cc(I)c(O)c(I)c1)c1ccccc1 (stereo unspecified)
The “activity change, negative = inhibition” value of the first is higher: 4.5% [at 42.5 µM] for the first, 2.65% [at 42.5 µM] for the second.

Going from CC(CCc1ccc2c(c1)OCO2)NN (stereo unspecified) to CCCOC(=O)c1ccc(N)cc1, the “activity change, negative = inhibition” value falls from 0.48% [at 42.5 µM] to -0.272% [at 42.5 µM].

For CCOCCn1c(C2CCN(CCc3ccc(C(C)(C)C(=O)O)cc3)CC2)nc2ccccc21, the “activity change, negative = inhibition” value was 3.44% [at 42.5 µM].

First: COc1ccc(CCC(=O)c2c(O)cc(O[C@@H]3O[C@H](CO)[C@@H](O)[C@H](O)[C@H]3O[C@@H]3O[C@@H](C)[C@H](O)[C@@H](O)[C@H]3O)cc2O)cc1O
Second: CO[C@H]1O[C@H](CO)[C@@H](O)[C@H](O)[C@H]1O
The “activity change, negative = inhibition” value of the first is higher: 5.41% for the first, 2.87% for the second.

Compared with O=C(O)c1snc(Cl)c1Cl, O=C(O)c1cccc(O)c1 is lower in “activity change, negative = inhibition” value: 4.06% for the first, -0.0273% for the second.

Compared with Cc1nc2ccccc2s1, Cc1ccnc2ccccc12 is higher in “activity change, negative = inhibition” value: -0.15% for the first, 8.01% for the second.

Compared with C=CC(=O)NCOCC(C)C, CCOC(=O)/C=C/C(=O)O is higher in “activity change, negative = inhibition” value: -0.778% for the first, 0.767% for the second.

Compared with NC(=O)Nc1ccc(Cl)cc1, CC1(C)C(=O)N(Br)C(=O)N1Cl is lower in “activity change, negative = inhibition” value: 1.88% for the first, -0.154% for the second.

First: CCCCCCCCCOC(C)=O
Second: CCCCOC(=O)CCS
The “activity change, negative = inhibition” value of the first is higher: 2.3% for the first, 2.02% for the second.

Compared with O=S1OCCO1, CC1CC(O)CC(C)(C)C1 (stereo unspecified) is higher in “activity change, negative = inhibition” value: -0.213% for the first, 0.712% for the second.

CCCC(=O)O[C@]1(C(=O)COC(=O)CC)CC[C@H]2[C@@H]3CCC4=CC(=O)CC[C@]4(C)[C@H]3[C@@H](O)C[C@@]21C showed an activity change, negative = inhibition of -1.62% [at 19 µM].
